Screening results from PubChem.
A selection: hits, their analogues and other compounds. The true share with any hit is near 7.6%.
HCV NS3h FP – blocks HCV NS3 helicase binding to DNA; NS3h Cy5-dT15 DNA binding, fluorescence polarization; inhibition, % at 100 µM; hit rate 1.6% among 16,000; AID 687043;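 active = inhibition above the average over every tested compound plus 3 SD, cut at about 40% in these data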
Cy5 interf NS3h – enhances or quenches Cy5 fluorescence in NS3h assay; fluorescence interference ratio at 100 µM; Cy5-dT15 DNA with NS3h, fluorescence interference; actives lie on both sides; signal over control mean, under 1 quenches; hit rate 6% among 16,000;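 active = compound fluorescence over control fluorescence at most 0.8, a quencher, or at least a set upper limit, an enhancer; inactive = ratio between 0.8 and the set upper limit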
Hits are given with their value; - = inactive.

SMILES | HCV NS3h FP | Cy5 interf NS3h
O=C(c1ccc(Br)cc1)N1CCN(c2ccc(Cl)cc2[N+](=O)[O-])CC1 | - | -
CC1CCCN(C(=O)/C=C/c2ccccc2)C1 (configuration not stated) | - | -
O=C(O)CC(Cc1ccc(Br)cc1)C(=O)NCc1ccccc1 (configuration not stated) | - | -
CCOC(=O)c1ccc(-c2ccc(/C=C3/C(=O)NC(=O)N(c4ccccc4)C3=O)o2)cc1 | - | -
COC(=O)c1ccc(-n2c(C)cc(/C=C3\SC(NC(C)=O)=NC3=O)c2C)cc1 | - | -
O=C1NC(=Nc2cccnc2)S/C1=C\c1cccc(F)c1 | - | 0.8
Cc1ccc2oc(-c3cccc(NC(=O)c4ccc(-c5ccc([N+](=O)[O-])cc5C)o4)c3C)nc2c1 | - | -
COc1ccc(NC(=O)COc2cccc3ccccc23)cc1 | - | 0.77
CCCN(CCC)C(=O)c1c(NC(=O)c2cccs2)sc2c1CCCCC2 | - | 0.67
CC1CC(O)N(c2ccccc2)C(=S)N1 (configuration not stated) | - | 0.77
Cc1cc(-c2ccccc2)nc2cc(C(=O)Nc3ccc(Cl)cc3)nn12 | - | -
COCCCN1C(=O)C(=Cc2c(NCCc3ccccc3)nc3c(C)cccn3c2=O)SC1=S | - | -
Cc1ccc(S(=O)(=O)NC(=NC(Cc2ccccc2)C(=O)O)c2ccccc2)cc1 (configuration not stated) | - | 0.74
CCOc1cc(C=C2C(=O)NC(=O)NC2=O)ccc1OCCOc1ccccc1C | - | -
COc1ccc2c(c1)OCC/C2=N/OC(=O)c1ccc(C)cc1 | - | -
CCCC(=O)NS(=O)(=O)c1ccc(NS(=O)(=O)c2ccc(C)cc2)cc1 | - | -
Cc1cc(=O)n2c([nH]c3ccccc32)c1C(=O)O | - | 0.79
Cc1ccc(C)c(NC(=O)CN(c2cc(Cl)cc(Cl)c2)S(C)(=O)=O)c1 | - | -
CCC(C)c1ccc(OCCOc2ccc(C=C3C(=O)NC(=S)NC3=O)cc2)cc1 (configuration not stated) | 46 | -
CC1(C)CC2CC(C)(CN2S(=O)(=O)c2ccc(C(=O)Nc3ccccc3N3CCOCC3)cc2)C1 (configuration not stated) | - | -
COCCNC(=O)C(=O)Nc1cc(C)cc(C)c1 | - | -
O=C(/C=C/c1ccccc1Cl)Nc1ccccc1[N+](=O)[O-] | 40.9 | -
O=C(Oc1cccc2ccccc12)c1ccc(Cl)cc1Cl | - | 0.64
O=c1/c(=C/c2ccc(-c3ccccc3Cl)o2)sc2nc3ccccc3n12 | - | -
Cc1ccc(N2C(=O)CSC23C(=O)Nc2ccccc23)cc1Cl (configuration not stated) | - | -
SMILES | HCV NS3h FP | Cy5 interf NS3h
O=C1C2ON(c3ccccc3)C(c3ccc(OC(F)F)cc3)C2C(=O)N1c1ccccc1C(F)(F)F (configuration not stated) | - | -
CN(C)c1ccc(/C=N\N2C(=O)/C(=C/c3ccc(N(C)C)cc3)SC2=S)cc1 | - | -
O=C(CSc1nnc(-c2ccc(Cl)cc2Cl)o1)Nc1ccccc1 | - | -
CCC1=NN(C(=O)c2ccccc2)C(O)(c2ccc(Br)cc2)C1 (configuration not stated) | - | 0.76
C=CCOc1ccc(/C=C2\SC(=S)N(c3ccc(OC)cc3)C2=O)cc1OC | - | 0.73
CCOc1ccc(-c2cc(C)n3nc(C(=O)N(C)Cc4ccccc4)cc3n2)cc1 | - | -
O=c1cc(-c2ccccc2)c2cc(Cl)ccc2[nH]1 | - | -
CN(C)c1ccc(/C=C2\C(=O)Oc3ccccc3C2=O)cc1 | - | -
C=CCN1C(=O)/C(=C\c2ccc(OC(=O)c3cccc(Br)c3)c(OC)c2)SC1=S | - | -
CCCCOC(=O)c1ccc(NC(=O)c2cccc(Cl)c2Cl)cc1 | - | 0.69
CC1(C)Cc2ccccc2-c2nc(NN)n(Cc3ccccc3)c(=O)c21 | - | -
CCOc1ccc(CN2CCN(S(C)(=O)=O)CC2)cc1 | - | 0.71
COc1ccc(C(=O)Oc2cccc(C(=S)N3CCOCC3)c2)cc1 | - | -
COc1ccc(NC(=O)c2c(NC(=O)C(Cl)(Cl)Cl)sc3c2CCC3)cc1 | - | 0.6
CC(C)(c1cc(Cl)cc(Cl)c1)N1C(=O)C2=C(CCCC2)C1=O | - | -
CCN1C(=O)C(=Cc2ccc([N+](=O)[O-])o2)C(=O)N(CC)C1=S | - | -
COc1ccc(NC(=O)CSc2ccccn2)cc1 | - | -
NC(=O)c1cc(NC(=O)COc2ccc(F)cc2)c(Cl)cc1Cl | - | -
CCOC(=O)c1ccc(NC(=O)c2ccc(OCC(C)C)cc2)cc1 | - | -
O=C1NC(=O)C(=Cc2ccc(OCc3ccc(F)cc3)cc2)C(=O)N1 | - | 0.7
CCOc1cc(/C=C2/SC(=O)NC2=O)ccc1OCc1ccc(Cl)cc1 | - | -
O=C(c1ccc(Cl)cc1)N1CCN(c2c(Cl)cccc2[N+](=O)[O-])CC1 | - | -
COc1cc(/C=C2/C(=O)ON=C2c2ccc(Cl)cc2)ccc1O | - | -
C/C(=N/N=C1\NC(=O)C(CC(=O)Nc2ccc(Cl)cc2)S1)C(C)(C)C (configuration not stated) | - | -
COc1cc(/C=N\n2cnnc2)cc(OC)c1O | - | 0.671
SMILES | HCV NS3h FP | Cy5 interf NS3h
CSc1ccc(/C=C/C(=O)c2ccc(NC(=O)c3cccs3)cc2)cc1 | - | 0.71
CC(C)(C)CC(C)(C)NC(=O)CSc1nc2ccccc2o1 | - | -
COc1cccc(C2NC(=O)NC(C)=C2C(=O)Nc2cccc(Cl)c2)c1OC (configuration not stated) | - | -
COc1cccc(-n2c(O)c(C(c3ccccn3)c3c(O)n(-c4cccc(OC)c4)c(=O)[nH]c3=O)c(=O)[nH]c2=O)c1 | - | -
O=C1/C(=C/c2ccc(I)o2)SC(=S)N1c1ccccc1 | - | 0.69
O=C(Cc1ccccc1)NC(c1ccco1)c1ccc2cccnc2c1O (configuration not stated) | - | -
CC(=O)c1ccc(N2CCC(C)CC2)c(F)c1 | - | -
COc1ccc(N(CC(=O)Nc2ccc(C(C)C)cc2)S(=O)(=O)c2ccccc2)cc1 | - | -
COc1ccc(NC(=O)/C=C/c2ccccc2Cl)c([N+](=O)[O-])c1 | - | -
CCOc1ccc(S(=O)(=O)N2CCOCC2)cc1 | - | -
O=C1NC(=S)N(c2ccccc2F)C(=O)/C1=C/c1ccc(OCc2cccc(C(=O)O)c2)cc1 | 50 | -
N#Cc1ccccc1N=Cc1ccc(Cl)cc1Cl | - | -
CC(C)(C)c1ccccc1OCC(O)CN1CCOCC1 (configuration not stated) | - | -
COC(=O)c1ccc(-n2c(C)cc(C=C3C(=O)N(C)C(=O)N(C)C3=O)c2C)cc1 | - | 0.8
O=C1NN(c2ccccc2)C(=O)/C1=C/c1ccc(-c2ccc(C(=O)O)cc2)o1 | - | -
O=C(Nc1ccc2oc(-c3ccncc3)nc2c1)c1ccccn1 | - | 1.2
CCc1ccc(S(=O)(=O)Nc2cc(-c3c(O)ccc4ccccc34)c(O)c3ccccc23)cc1 | - | 0.78
Cc1ccc(C(=O)O/N=C(/N)c2ccc(Br)cc2)cc1[N+](=O)[O-] | - | 0.78
O=C1NC(=S)N/C1=C/c1ccc(O)c(Cl)c1 | - | -
O=C(Nc1ccc(Cl)cc1)Nc1nnc(-c2cccc(F)c2)s1 | - | -
C=CCc1c(C)nc2cc(-c3cccc(F)c3)[nH]n2c1=O | - | 1.2
O=C(Nc1cc(Oc2ccccc2)cc([N+](=O)[O-])c1)c1cccc(Cl)c1 | - | -
O=C1NC(=S)N/C1=C\c1ccccc1 | - | 1.2
CCOc1cc(C=C2C(=O)NC(=O)NC2=O)ccc1OCc1ccc(Cl)cc1 | - | 0.4
O=C1NC(=Nc2ccc(Br)cc2)S/C1=C\c1ccc(O)cc1 | - | -
O=C(Nc1ccc(S(=O)(=O)N2CCCCCC2)cc1)C(F)(F)F | - | 0.766
Cc1ccc(C)c(OCCCCN2CCCC2)c1C | - | 0.722
COc1ccc(Cl)cc1NC(=O)c1cc(-c2ccccc2)nc2ccccc12 | - | -
